# Assay outcomes: PubChem, National Center for Advancing Translational Sciences (NCATS)
# TDP1 cell CPT: DT40-hTDP1 cell growth loss with CPT | chicken DT40 Tdp1-/-;hTDP1 cells + 20 nM CPT, ATP luminescence, 48 h | Potency, µM (doses to about 46.2 µM), inactives show top-dose activity change, negative = growth inhibition, actives largely listed as inhibitors | 420,000 tested, 12% active | AID 686979; note: potency is the fitted concentration of half-maximal effect; nearly all actives have a fitted effect of over 55% in size
#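 Chicken DT40 Tdp1-/- cells stably complemented with human TDP1 were seeded at 400 cells/well in medium containing 20 nM camptothecin, exposed to pin-transferred compounds, and grown at 37 °C for at least 48 hr. Viability was read as ATP luminescence.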
# IL-1B inflam inh: blocks inflammasome-driven IL-1 beta release; THP-1 LPS/ATP IL-1B secretion, AlphaLISA, 16 h; stronger effect = lower value; activity change, % at 57.5 µM; 360,000 tested, 4.7% active; AID 743279; in the data active = activity change below about -50%; inconclusive = mostly about -30% to -49%
#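 THP-1 cells pretreated 1 hr with compounds (up to 57.5 uM final), then stimulated with LPS (250 ng/mL final) plus ATP (1.25 mM final); secreted IL-1B measured by AlphaLISA after 16 hr, decreased signal indicating inhibition.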
# HT1080 IDH1KD tx: HT-1080 IDH1 knockdown cell toxicity (counter line). HT-1080 IDH1 knockdown viability, ATP luminescence, 48 h. Potency, µM (top dose mostly 46.1 µM), inactives show at the top dose activity, negative = toxicity, actives largely listed as cytotoxic. 360,000 tested, 2% active;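 note: potency is the fitted concentration of half-maximal effect; 0% = DMSO wells and -100% = cell-free medium wells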
#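 HT-1080-IDH1KD cells (IDH1 knocked down), 750/well in RPMI with 5% FBS, treated with compound 48 h at 37 degrees C. Viability by CellTiter-Glo luminescence, normalised to DMSO and no-cell wells; concentration-response curves classed.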
# uPA generation: cell surface uPA generation inhibition; cell surface uPA generation assay, qHTS; Potency, µM (top dose mostly 38.3 µM), for inactives: top-dose activity change, negative = inhibition, actives largely listed as inhibitors; 330,000 tested, 0.31% active; AID 540303; active = well fitted inhibition curve with a large enough effect; inconclusive = small, poorly fitted or top-dose-only effect; inactive = no such curve, though single readings can be large or run the other way; tested in mouse RAW 264.7 cells; note: potency is the fitted concentration of half-maximal effect; nearly all actives have a fitted effect of over 55% in size
# TDP1 cell noCPT: qHTS for Inhibitors of human tyrosyl-DNA phosphodiesterase 1 (TDP1): qHTS in cells in absence of CPT; AID 686978, 2013; 420,000 tested, 15% active; DT40 Tdp1-/- hTDP1 cells, no CPT, ATP luminescence, 48 h; Potency, µM (doses to about 46.2 µM), inactives show top-dose activity change, negative = growth inhibition, hits mostly inhibitors; note: potency is the fitted concentration of half-maximal effect; nearly all actives have a fitted effect of over 55% in size
#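 Seeded 400 DT40-hTDP1 cells/well (vehicle DMSO, no 20 nM CPT); pinned compounds; ≥48 hr at 37 °C; CellTiter-Glo luminescence as viability measure.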
# HT1080NT lethal: kills 2HG-producing HT-1080-NT fibrosarcoma cells; HT-1080-NT fibrosarcoma viability, CellTiter-Glo ATP luminescence, 48 h; Potency, µM (top dose mostly 46.1 µM), inactives show top-dose activity, negative = less viability, actives largely listed as cytotoxic; 360,000 tested, 1.6% active; AID 686970;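 note: NT is the 2HG producing partner of a matched IDH1 knockdown line; potency is the fitted concentration of half-maximal effect; 0% = DMSO-treated cells and -100% = media-only wells without cells; nearly all actives have a fitted effect of over 55% in size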
#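 Luminescent CellTiter-Glo readout after 48 hours of compound exposure at 37 degrees C defined viability of HT-1080-NT cells. Activity was normalized to DMSO wells and cell-free media wells; concentration-response curves were fitted and assigned curve classes.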
# Starred values were filed as active, the others as inactive; ? = inconclusive; nt = not tested or not shown; [ ] = remark or other dose. Shown are actives, neighbours in structure and some others; about 19% of the full set was active somewhere. Unless noted, calls come from the whole dose curve; as a rule, active = well fitted curve in the direction sought with a large enough effect; inconclusive = small, poorly fitted or top-dose-only effect, or another doubt; inactive = no such curve, though single readings can be large; an effect the other way counts as inactive or inconclusive. Unless noted, % is set by controls: 0 for no effect and ±100 for the full control effect.
SMILES,TDP1 cell CPT,IL-1B inflam inh,HT1080 IDH1KD tx,uPA generation,TDP1 cell noCPT,HT1080NT lethal
O=C(NC(=S)Nc1ccc(Br)cn1)c1cccs1,?,39,-3%,?,?,-5%
COc1ccccc1Nc1nc(N)nc(-c2cc3ccccc3o2)n1,-28%,-21,1%,-2%,?,2%
CCNC(=S)N1CCN(CCN2C(=O)c3cccc4cccc(c34)C2=O)CC1,-27%,-26,-22%,5%,?,1%
O=C(O)CCN(CCC(=O)O)c1ccc(/C=C/c2ccnc3ccccc23)cc1,-8%,nt,nt,nt,-25%,nt
CC(=O)c1ccc(NC(=S)N2CCN(c3ccccn3)CC2)cc1,?,17,-4%,1%,?,-2%
COCCN(Cc1ccc(OC)cc1)c1c(C)nc2ccc(C(=O)NCCc3c[nH]c4ccccc34)cn12,?,-6,-6%,nt,?,-22%
Cn1c(=O)c2c(nc(NCCc3ccccc3)n2Cc2ccc(Cl)cc2)n(C)c1=O,12µM*,nt,nt,nt,10µM*,nt
CCOc1ccc(OCCC(=O)OCC(=O)N2CCN(S(=O)(=O)c3ccc(Cl)cc3)CC2)cc1,?,-85*,?,-15%,23µM*,?
O=C(/C=C/c1ccco1)NC(=S)Nc1ccc(N2CCOCC2)c(Cl)c1,5.2µM*,21,?,-17%,4.6µM*,?
CC1=C(C(=O)Nc2cccc(C)c2C)C2(CCCCC2)OC1=O,-21%,nt,nt,nt,-11%,nt
COc1ccc(C(C(=O)NC2CCCC2)N(C(=O)c2ccoc2C)c2ccc(C)cc2)cc1 (configuration not stated),18µM*,-18,-18%,18%,16µM*,-25%
Cc1cc(Nc2ccccc2)n(-c2ccc(Br)cc2)n1,18µM*,2,?,-5%,?,?
CCOc1ccc(-c2cc(C(=O)N/N=C(\C)c3cccnc3)c3ccccc3n2)cc1,?,9,?,-15%,?,?
O=[N+]([O-])c1cc(S(=O)(=O)Nc2ccc(Cl)cc2)ccc1N/N=C/c1ccncc1,?,-6,-1%,4%,5.8µM*,0%
CCOc1ccc(S(=O)(=O)N2CCN(C(=O)CCOc3ccccc3C)CC2)cc1,?,-12,-11%,-8%,18µM*,-4%
COc1ccc(NC(=O)COC(=O)/C=C/C(=O)OCC(=O)Nc2ccc(OC)c(Cl)c2)cc1Cl,?,-103*,?,-10%,?,?
CC1SC2(NC1=O)C1CC3CC(C1)CC2C3 (configuration not stated),-3%,55,-5%,-9%,-24%,0%
CCOC(=O)c1sc2nc(CC(=O)OC)nc(NCc3ccc(Cl)cc3)c2c1C,4.1µM*,?,15%,nt,5.8µM*,2%
Nc1cccc(N=[N+]([O-])c2cccc(N)c2)c1,?,-23,1%,0%,-15%,2%
COc1cccc(Nc2ncc3nc(C)c(=O)n(CCc4ccccc4)c3n2)c1,0%,nt,nt,nt,-5%,nt
Cc1ccc(C)c(S(=O)(=O)N2CCN(C(=O)[C@H](C)N3C(=O)C4CC=CCC4C3=O)CC2)c1 (some centres not stated),-14%,-3,1%,7%,-27%,18%
CCCCNc1c(-c2ccc(OC)c(SC(C)CC)c2)nc2cc(C)ccn12 (configuration not stated),16µM*,-85*,23µM*,-20%,15µM*,21µM*
CC(C)c1onc(C(=O)N2CCN(c3ccc(F)cc3)CC2)c1[N+](=O)[O-],2%,-6,-4%,-6%,8%,-28%
COc1ccc2oc(C(=O)Nc3nc(C)cs3)c(C)c2c1,?,10,?,10µM*,?,?
O=C(CNC(=O)c1ccccc1)OCc1cc(=O)n2cc(Br)ccc2n1,-19%,0,16%,-17%,17%,6%
SMILES,TDP1 cell CPT,IL-1B inflam inh,HT1080 IDH1KD tx,uPA generation,TDP1 cell noCPT,HT1080NT lethal
COC(=O)[C@@]12CCCN1[C@H](c1ccc(-c3ccc(Cl)c(Cl)c3)cc1)[C@H]1C(=O)N(C)C(=O)[C@H]12,?,-20,-18%,-18%,12µM*,0%
CCc1nnc2c(NCCc3ccccc3)nc3ccccc3n12,2%,30,3%,6%,-26%,-2%
COc1ccc(S(=O)(=O)NC(C)c2ccc3c(c2)OCCO3)cc1 (configuration not stated),-18%,2,9%,nt,-10%,5%
CCc1ccc(OC2(C)CCN(Cc3ccccc3OC(F)F)C2)cc1 (configuration not stated),-8%,11,-24%,nt,?,?
CCOc1ccc(NC(=O)Cn2nc3c(cc2=O)CC(C)CC3)cc1 (configuration not stated),7%,nt,nt,nt,-9%,nt
Cc1ccc(CN2CCCN(C)CC2)c(C)c1,?,-5,12%,-3%,?,16%
COc1ccc(NC(=O)c2sc(=O)n(Cc3ccccc3C#N)c2C)cc1OC,?,2,-4%,nt,?,5%
Cc1cc(C)cc(Oc2c(C(F)(F)F)oc3cc(OCC(=O)NC4CCCCC4)ccc3c2=O)c1,-8%,nt,nt,nt,?,nt
O=[N+]([O-])c1ccc2[nH]cc(S(=O)(=O)N3CCN(c4cccc(Cl)c4)CC3)c2c1,?,-96*,23µM*,3%,-14%,21µM*
CC(C)NC(=O)CSc1nc(Cc2ccccc2)nc2ccccc12,?,-70*,-14%,-7%,?,0%
Cc1ccc(NC(=O)C2(C)Cc3ccccc3C(=O)O2)c(C)c1 (configuration not stated),-14%,nt,nt,nt,?,nt
Cc1ccc(C(C)C)c(OCCCNCc2cccnc2)c1,?,-6,-3%,-2%,?,5%
Oc1cc2c(cc1C(c1ccc(Cl)c(Cl)c1)N1CCCC1)OCO2 (configuration not stated),?,-99*,?,-9%,23µM*,?
CC(=NN=C(C)c1ccc(O)cc1)c1ccc(O)cc1,?,-10,-1%,-7%,16µM*,-19%
